This is a sample that favours compounds with a hit; in the whole collection about 5.3% have one here.
FBPA coupling cs = counter-screen for Giardia aldolase inhibitors: coupling enzyme system. AID 2472. activity change, negative = inhibition, % at 58.2 µM, hits read low. 290,000 compounds, 0.67% hits. coupling enzyme system counterscreen, AmpLite Red fluorescence; in the data active = activity change below about -30%
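Fluorescence at 525 nm excitation and 598 nm emission measured inhibition of the coupled detection system without aldolase. Compounds (at 57.5 uM final) were preincubated 10 min at room temperature with coupling enzyme reagent before a 20 min substrate/AmpLite Red step.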
Tau fibril ThT = tau fibrillization inhibition (ThT binding). Potency, µM (titrated, usually from 57.4 µM), hits mostly inhibitors. P10636. 270,000 compounds, 2.1% hits. recombinant tau K18 P301L, heparin-induced fibrillization, ThT fluorescence; active = well fitted curve in the direction sought with a large enough effect; inconclusive = small, poorly fitted or top-dose-only effect, or another doubt; inactive = no such curve, though single readings can be large; an effect the other way counts as inactive or inconclusive; note: nearly all actives have a fitted effect of over 55% in size
Target sequence (P10636 561-689 P618L limits assumed): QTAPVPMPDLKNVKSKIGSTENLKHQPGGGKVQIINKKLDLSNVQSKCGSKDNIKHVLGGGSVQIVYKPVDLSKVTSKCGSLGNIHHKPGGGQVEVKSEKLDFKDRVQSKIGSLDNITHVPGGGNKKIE
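In this qHTS, human K18 P301L tau is incubated with compound and heparin for 6 hr at 37 C, and Thioflavin T fluorescence then reports fibril load.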
Tau fluor counter = counter-screen for tau fibril formation inhibitors; tau K18 P301L Alexa594 fluorescence, heparin fibrillization; Potency, µM (series often up to 57.7 µM); 280,000 compounds, 0.93% hits; active = well fitted curve in the direction sought with a large enough effect; inconclusive = small, poorly fitted or top-dose-only effect, or another doubt; inactive = no such curve, though single readings can be large; an effect the other way counts as inactive or inconclusive; note: nearly all actives have a fitted effect of over 55% in size
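Human tau K18 P301L (15 uM unlabeled, 0.24 uM Alexa 594-labeled) in 100 mM sodium acetate pH 7 with 20 uM heparin, 6 hr at 37 C. ThT 30 uM added, 1 hr ambient; Alexa 594 FP and total fluorescence read at 555/632 nm.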
Tau FP inhib = inhibitors of human tau fibril formation. P10636. Potency, µM (doses to about 57.7 µM), actives largely listed as inhibitors. AID 1468. 280,000 compounds, 0.39% hits. K18 P301L tau heparin fibrillization, Alexa594 FP, 6 h; active = well fitted curve in the direction sought with a large enough effect; inconclusive = small, poorly fitted or top-dose-only effect, or another doubt; inactive = no such curve, though single readings can be large; an effect the other way counts as inactive or inconclusive; note: nearly all actives have a fitted effect of over 55% in size
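Read-out: fluorescence polarization of Alexa 594-labeled tau (0.24 uM), 555 nm excitation, 632 nm emission. Mixtures held 15 uM unlabeled K18 P301L, compound and 20 uM heparin, pH 7 acetate buffer, incubated 6 hr at 37 C.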
Sfp PPTase inh = inhibitors of Bacillus subtilis Sfp phosphopantetheinyl transferase; Q9F4F7; Potency, µM, actives largely listed as inhibitors; Biochemical Sfp PPTase activity, qHTS; 310,000 compounds, 3.5% hits; active = well fitted curve in the direction sought with a large enough effect; inconclusive = small, poorly fitted or top-dose-only effect, or another doubt; inactive = no such curve, though single readings can be large; an effect the other way counts as inactive or inconclusive;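 note: the enzyme is Sfp with the accession as filed and its product quenches rhodamine fluorescence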
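After 15 min at room temperature with compound, 15 nM Sfp received 5 uM rhodamine-CoA plus 12.5 uM BHQ-2-ybbR (50 mM Hepes pH 7.6, 10 mM MgCl2). Rate came from the fluorescence difference over 30 min, ex 525/em 598 nm.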
JMJD2E inh = JMJD2E (human) inhibition | JMJD2E catalytic domain, FDH-coupled NADH fluorescence (FDH is formaldehyde dehydrogenase) | Potency, µM (top dose mostly 57.1 µM), actives largely listed as inhibitors | AID 2147 | B2RXH2 | 230,000 compounds, 1.6% hits; active = well fitted inhibition curve with a large enough effect, not every such curve was filed as active; inconclusive = small, poorly fitted or top-dose-only effect, or another doubt; inactive = no such curve, though single readings can be large or run the other way; note: nearly all actives have a fitted effect of over 50% in size
Target sequence (B2RXH2 1-337 limits assumed): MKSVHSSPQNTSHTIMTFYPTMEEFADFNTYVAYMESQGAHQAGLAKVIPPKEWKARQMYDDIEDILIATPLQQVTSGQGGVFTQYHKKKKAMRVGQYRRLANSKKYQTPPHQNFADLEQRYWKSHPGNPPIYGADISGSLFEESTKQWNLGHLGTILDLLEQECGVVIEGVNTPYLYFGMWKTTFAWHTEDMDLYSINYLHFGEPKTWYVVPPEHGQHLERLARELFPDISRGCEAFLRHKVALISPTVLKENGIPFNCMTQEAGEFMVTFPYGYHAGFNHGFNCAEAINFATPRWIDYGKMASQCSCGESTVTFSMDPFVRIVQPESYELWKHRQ
CASP1 redox cat = counter-screen for redox active human caspase-1 inhibitors with catalase | caspase-1 Ac-WEHD-AFC fluorescence rate, catalase buffer | shares compounds with FBPA coupling cs | 30 tested, under 10 active | Potency, µM (highest dose often 57.5 µM), actives largely listed as inhibitors
Casp1 confirm = confirmation of allosteric or competitive inhibitors of human caspase-1; purified caspase-1, fluorogenic substrate cleavage; 60 compounds, 20% hits; Potency, µM (highest dose often 57.5 µM), hits mostly inhibitors; shares compounds with FBPA coupling cs
CASP7 inh CRC = blocks human caspase-7 activity in concentration-response. shares compounds with FBPA coupling cs. recombinant caspase-7, fluorogenic substrate cleavage. Potency, µM (top dose mostly 57.5 µM), most hits filed as inhibitors. 60 tested, under 10 active. AID 897; active = well fitted inhibition curve with a large enough effect in the main read-out, with a control signal flat, not every such curve was filed as active; inconclusive = small, poorly fitted or top-dose-only effect, or a change in a side signal; inactive = no such curve, though single readings can be large or run the other way
CASP7 redox cys = counter-screen for redox active caspase-7 inhibitors: cysteine buffer; 60 tested, under 10 active; shares compounds with FBPA coupling cs; caspase-7 enzyme with cysteine, fluorogenic substrate, redox counterscreen; Potency, µM (top dose mostly 57.5 µM), most hits filed as inhibitors
Casp7 catalase = inhibits caspase-7 in catalase buffer, redox counter-screen; AID 909; 30 tested, under 10 active; shares compounds with FBPA coupling cs; Potency, µM (top dose mostly 57.5 µM), actives largely listed as inhibitors; Caspase-7 Ac-DEVD-AFC fluorescence rate, catalase buffer
Casp1 cysteine = counter-screen for redox active caspase-1 inhibitors: cysteine buffer | AID 929 | Potency, µM (doses to about 57.5 µM), actives largely listed as inhibitors | shares compounds with FBPA coupling cs | recombinant caspase-1, fluorogenic substrate, cysteine buffer | 60 tested, under 10 active
A number is an active result; – = inactive; ? = inconclusive; · = no result shown; ! = a repeat was not active; [ ] = dose if it differs, or a comment. Unless noted, calls come from the whole dose curve; as a rule, active = well fitted inhibition curve with a large enough effect in the main read-out, with a control signal flat; inconclusive = small, poorly fitted or top-dose-only effect, or a change in a side signal; inactive = no such curve, though single readings can be large or run the other way.

SMILES | FBPA coupling cs | Tau fibril ThT | Tau fluor counter | Tau FP inhib | Sfp PPTase inh | JMJD2E inh | Casp1 confirm | CASP7 inh CRC | CASP7 redox cys | Casp1 cysteine | others
O=C1C(SCCO)=C(SCCO)C(=O)c2ccccc21 | -56 | 14µM | 2µM[quencher] | 2.5µM | 0.28µM! | ? | – | – | – | –
Nc1ccc(O)c(C(=O)O)c1 | -46 | · | · | · | 45µM | ? | – | – | – | –
CCCCCCC(=O)Nc1nc(C)c(-c2csc(Nc3cc(Cl)ccc3C)n2)s1 | – | ? | ? | – | – | – | · | · | · | ·
COc1cc(OC)c(NC(=O)c2c(N3CCCC3=O)c3cc(C)ccc3n2C)cc1Cl | · | – | – | – | · | · | · | · | · | ·
CNC(=S)Nc1ccc(-c2nc3ccc(C)cc3s2)cc1 | – | – | ? | ? | – | ? | · | · | · | ·
CC(C)CC(=O)Nc1nnc(CCc2ccccc2)s1 | – | · | · | · | – | · | · | · | · | ·
O=C1C(Cl)=C(NCCN2CCOCC2)C(=O)c2ncccc21 | – | 13µM | ? | ? | – | – | 2.5µM | ? | – | –
